MenB inh = Mtb MenB enzyme inhibition. AID 540299. MenB enzyme assay, absorbance read-out. 0.43% of 100,000 active. inhibition, % (test concentration not listed); in the data active = inhibition above about 21%, passing the limit was not always enough
Target sequence (P9WNP5 whole entry, looked up): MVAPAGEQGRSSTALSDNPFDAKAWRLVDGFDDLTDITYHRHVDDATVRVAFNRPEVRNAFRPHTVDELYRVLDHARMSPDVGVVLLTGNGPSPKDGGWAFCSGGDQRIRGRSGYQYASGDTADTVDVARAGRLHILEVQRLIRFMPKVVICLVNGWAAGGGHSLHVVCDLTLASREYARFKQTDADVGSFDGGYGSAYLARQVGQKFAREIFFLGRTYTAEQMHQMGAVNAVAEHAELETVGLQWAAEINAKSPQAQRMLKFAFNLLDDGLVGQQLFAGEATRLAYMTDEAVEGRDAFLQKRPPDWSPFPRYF
AID504770 = E. coli YBA685 growth inhibition, screen for V. cholerae RctB inhibitors; E. coli YBA685 rctB-dependent plasmid, OD600 growth, 3 h; stronger effect = lower value; z-score (concentration not given with the values); 0.27% of 130,000 active; AID 504770; in the data active = z-score below about -2, passing the limit was not always enough
Mtb MbtI inh = inhibitors of Mycobacterium tuberculosis siderophore enzyme MbtI; P9WFX0; purified MbtI enzyme, fluorescence intensity read-out; inhibition, % (test concentration not listed); 0.89% of 100,000 active; AID 493033; in the data active = inhibition mostly above about 56%, no sharp cut-off; inactive = mostly below about 77%
PV pol inh = inhibitors of poliovirus RNA polymerase binding and polymerization; P03300; poliovirus polymerase elongation, fluorescence polarization; stronger effect = lower value; % elongation, % (compound at 16.7 µg/mL); 0.66% of 150,000 active; AID 588519; in the data active = % elongation below about 90%
Numbers stand for hits; 0 = inactive; - = no result given; ! = repeats disagree. A selection: hits, their analogues and other compounds. The true share with any hit is near 1.4%.

SMILES	MenB inh	AID504770	Mtb MbtI inh	PV pol inh
COC(=O)/C=C1/OC(c2ccc(Cl)cc2)=CC1=O	0	0	100	0
C=CCN(CC=C)Cn1[nH]c(-c2cccs2)nc1=S	0	0	96	0
O=C1N=c2ccccc2=C1c1sc(N2CCCCC2)nc1O	0	0	0	58.0
Cn1cnc(S(=O)(=O)NCc2csc(-c3cccs3)n2)c1	-	0	-	-
Nc1nonc1/C(=N/O)N1CCCC1	0	0	0	0
Brc1ccc(CNc2ccc3cn[nH]c3c2)s1	0	0	0	58
CC(C)n1c(O)c(N=NC(=S)NC2CCCCC2)c2ccccc21	0	-2.9	0	0
O=c1cc(-c2ccccc2)oc2ccccc12	-	0	-	-
NC(=O)n1c(CCC(=O)O)nc2sc3c(c2c1=O)CCC3	0	0	0	85
CC12CCC3(C)OCC(COC(=O)Nc4ccccc4)(CO1)N23 (stereo unspecified)	0	0	0	0
O=C(CSc1nnc(-c2ccc(Cl)cc2Cl)n1Cc1ccco1)c1ccc[nH]1	44	0	0	0
NC(=O)N/N=C/c1ccc(OC(F)F)cc1	0	0	0	0
COc1ccc(CSc2cccc3cccnc23)cc1	-	0	0	0
O=C(O)c1cn(C2CC2)c2cc(N3CCNCC3)c(F)cc2c1=O	0	-3.4	0	0
ClCc1csc(Nc2ccccc2)n1	-	0	0	0
c1ccc2[nH]c(Cc3nc4ccccc4s3)nc2c1	0	0	0	0
CCOC(=O)c1cn(C2CC2)c2c(F)c(F)c(F)cc2c1=O	0	0	-	0
CSCc1nc2sc(C(=O)NC3CC3)c(C)c2c(=O)[nH]1	0	0	0	0
Sc1sccc1C=NC1CCCCC1	0	0	98.8	0
Cc1nn(-c2ccccc2)c2c1P(=S)(N1CCOCC1)OC(c1ccccc1)=N2 (stereo unspecified)	0	0	0	88
N=C(N)SCc1csc(N)n1	0	0	-	87
CCC(C)N1CCN(C2CCCCC2)CC1 (stereo unspecified)	44	0	0	0
CNC(=O)C1c2ccccc2Oc2ccccc21	0	0	0	0
CC(C)(C)c1cc2nc(C(F)(F)F)cc(NN)n2n1	0	0	0	0
O=C(CN1C(=O)c2ccccc2C1=O)c1ccc(Cl)cc1	0	0	0	6.0
SMILES	MenB inh	AID504770	Mtb MbtI inh	PV pol inh
Nn1c(COc2ccccc2)n[nH]c1=S	0	0	95.2	80.0
COC(=O)C1=C(Nc2ccccc2NS(=O)(=O)c2ccccc2Cl)CSC1	-	0	-	-
COc1ccc(N=C2C(=O)Nc3ccc(Br)cc32)cc1	0	0	0	0
COc1cccc(C2=NN(C(=O)c3ccccc3Cl)C(c3ccco3)C2)c1 (stereo unspecified)	0	0	0	0
COCCNC(=S)N1CCCN(c2nc3cc(C)ccc3cc2C#N)CC1	21	0	0	0
CC1Cc2ccccc2N1S(=O)(=O)c1ccc2nc(-c3ccccc3)[nH]c2c1 (stereo unspecified)	0	0	0	0
COc1ccc(S(=O)(=O)N2CCC(NC(=O)c3ccccc3)CC2)cc1	32.5	0	0	0
COc1cccc(NC(=O)c2ccc(OC(=S)N3CCC(C)CC3)cc2)c1	0	-2.8	-	0
COc1ccc(C)cc1NC(=O)CN(C)Cc1nc2ccccc2c(=O)[nH]1	0	0	0	89
CCC(C(=O)Nc1nc2nc(C)c(Cl)c(=O)n2[nH]1)c1ccccc1 (stereo unspecified)	0	0	0	0
CC1=C(C)C(=O)C(C)=C(C)C1=O	0	0	0	0
O=C(O)c1ccc(NC2OC(CO)C(O)C2O)cc1 (stereo unspecified)	0	0	-	90
CCOc1ccc(/C=C(\C#N)C(=O)Nc2sc3c(c2C(=O)OC)C(C(=O)OC)CC3)cc1OC (stereo unspecified)	-	-	-	73
CCOC(=O)C1OC(c2ccccc2)OC1C(=O)OCC (stereo unspecified)	0	0	0	0
CN1CCC(n2nccc2NC(=O)c2cccnc2Sc2ccccc2)CC1	0	0	0	0
CCn1cc(C(=O)N2CCN(c3ccccc3)CC2)c(=O)c2cc(S(=O)(=O)N(C)C3CCCCC3)ccc21	-	-	-	68.0
CN(C)S(=O)(=O)c1ccc(C(=O)Oc2cc(=O)[nH]c3ccccc23)cc1	0	0	0	89
CCc1ccc(N2C(=O)CC(Sc3ccccc3N)C2=O)cc1 (stereo unspecified)	0	0	0	0
O=C(N/N=C/c1ccc(O)cc1)Nc1cccc2nsnc12	37	0	0	0
NC(=O)COC(=O)C1CCN(S(=O)(=O)c2ccccc2C(F)(F)F)CC1	0	0	0	0
S=C(NC1CCCCC1)Sc1ccc(Cl)cc1	0	0	56	0
Cc1nc2cc(C(=O)c3ccccc3)ccc2[nH]c1=O	0	0	0	-
Cc1ccc2[nH]c(=S)oc2c1	0	0	61	0
COc1c(N2CCNC(C)C2)c(F)cc2c(=O)c(C(=O)O)cn(C3CC3)c12 (stereo unspecified)	0	-3.5	0	0
CCOc1ccc(N2C(=O)CC(N3CCCCC3CC)C2=O)cc1 (stereo unspecified)	0	0	55	0
SMILES	MenB inh	AID504770	Mtb MbtI inh	PV pol inh
CCN(Cc1ccccc1)C(c1ccccn1)c1nnnn1C1CCCCC1 (stereo unspecified)	34.3	0	0	0
Cc1cc(-n2sc3ccccc3c2=O)c2ccccc2n1	0	0	0	0
N#Cc1ccc(S(=O)(=O)N2CCNCC2)cc1	27	0	0	0
Fc1ccc2nc(NCc3ccccc3)sc2c1	0	0	0	84
Cc1ccc(O)c(C(=O)c2cnn3c(N)nnc3c2)c1	0	0	0	64
Nc1nonc1C(=O)NN=c1c(=O)c2ccccc2c1=O	0	0	0	47
CC(OC(=O)c1cccn1C)C(=O)Nc1ccc(Cl)cc1 (stereo unspecified)	0	0	0	0
O=C(NCC1CCCO1)c1ccc(N2CCSc3ncccc32)s1 (stereo unspecified)	0	0	0	0
Cc1ccc(S(=O)(=O)Nc2c(C#N)c3nc4ccccc4nc3n2Cc2ccccc2)cc1	0	0	0	73
CCCCC(=O)n1c(=O)oc2ccc(C(C)(C)C)cc21	0	0	0	0
Cc1ccc(S(=O)(=O)N(O)c2ccc(Cl)cc2)cc1	-	0	83	0
N#Cc1ccc(Sc2ccc(C#N)c(C#N)c2)cc1C#N	0	0	100	0
COCCNC(=O)CCC(=O)NNc1nc2ccccc2c2nc(C)nn12	-	-	-	30.0
O=c1cc(-c2ccccc2)nc(Nc2nc3ccccc3o2)[nH]1	0	0	0	68
COc1ccc(N2CCN(Cc3ccc(Cl)nc3)CC2)cc1	-	0	-	-
Cc1noc(C)c1CSc1ccccc1C(=O)NC(C)c1ccc2c(c1)OCCO2 (stereo unspecified)	0	0	88.7	0
O=c1cc(-c2ccccc2)oc2cc(Cl)ccc12	-	0	-	-
O=C(/C=C/Sc1ccc(Cl)cc1)c1ccccc1	0	0	0	0
CCN(CC)S(=O)(=O)c1ccc(/C=C/C(=O)Nc2cccc(C)c2)cc1	-	0	0	0
Cc1cc(=S)nc(-c2ccccn2)[nH]1	0	0	81	0
C1COCCNCCOCCN1	0	0	0	88
Cc1cc(C(=O)O)c2cc(O)ccc2n1	0	0	-	0
Oc1ccccc1C(=S)N1CCN(C(=S)c2ccccc2O)CC1	0	0	93.7	0
COc1cc(C=C(C#N)C#N)ccc1O	0	0	59	0
N#CC(=S)Nc1ccc(F)cc1	0	0	0	85
Cc1oc2ncn(C)c(=O)c2c1C(=O)N1CCc2ccccc21	0	0	0	0

High-throughput results (PubChem BioAssay)
